Here are results for eight compounds from PubChem BioAssay (Tox21).

Inconclusive results are not listed. Calls of active or inactive are those of the source. Unless noted, calls come from the whole dose curve.

A short description of experiment [1]: Nuclear factor erythroid 2-related factor 2/antioxidant responsive element (Nrf2/ARE) small molecule agonists: qHTS cell viability counter screen in human keratinocytes (AID 1919968; active = well fitted curve in the direction sought with a large enough effect in the repeat runs; an effect the other way counts as inactive or inconclusive; note: nearly all actives have a fitted effect of over 55% in size). An outline of the steps: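 After a 5 h attachment period, ARE-reporter keratinocytes were dosed with compounds in DMSO and then cultured 23 h at 37 C. Cell viability came from CellTiter-Fluor signal read after a further 1 h.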

Experiment [2] in a line: Nuclear factor erythroid 2-related factor 2/antioxidant responsive element (Nrf2/ARE) small molecule agonists: luciferase reporter gene qHTS assay in human keratinocytes (AID 1919969). Note: nearly all actives have a fitted effect of over 35% in size.
The target in experiment [3] is Gonadotropin-releasing hormone receptor (Homo sapiens) (UniProt P30968). The experiment is described as follows: Human gonadotropin-releasing hormone receptor (GnRHR) small molecule agonists, calcium flux assay in GnRHR-HEK293 cells (AID 1920063). Note: nearly all actives have a fitted effect of over 35% in size. In a few lines: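 We seeded human GnRHR-expressing HEK293 cells for 18 hours, loaded them with calcium dye for an hour at 37 C, added test compounds, and recorded fluorescence intensity kinetically for three minutes.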
Sequence of Gonadotropin-releasing hormone receptor (Homo sapiens) (P30968 whole entry, looked up): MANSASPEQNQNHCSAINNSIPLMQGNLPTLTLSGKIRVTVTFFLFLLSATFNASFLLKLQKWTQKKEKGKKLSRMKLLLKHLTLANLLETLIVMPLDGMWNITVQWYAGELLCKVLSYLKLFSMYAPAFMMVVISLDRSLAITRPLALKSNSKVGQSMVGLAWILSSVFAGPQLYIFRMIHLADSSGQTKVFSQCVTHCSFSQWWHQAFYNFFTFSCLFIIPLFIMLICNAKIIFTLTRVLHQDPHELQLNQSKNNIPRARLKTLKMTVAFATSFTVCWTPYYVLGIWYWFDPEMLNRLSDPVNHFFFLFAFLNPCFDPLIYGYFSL

For experiment [4], the target named is KiSS-1 receptor (Homo sapiens) (UniProt Q969F8). The experiment is described as follows: Human kisspeptin (KISS1R) small molecule agonists, calcium flux assay in KISS1R-HEK293 cells (AID 1920064; active = well fitted curve in the direction sought with a large enough effect in the repeat runs; an effect the other way counts as inactive or inconclusive). In a few lines: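 Kinetic calcium assay, 1 s sampling over 3 min at Ex/Em 480/540, in HEK293 cells engineered with human KISS1R; compounds delivered in DMSO after 1 h dye loading.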
Sequence of KiSS-1 receptor (Homo sapiens) (Q969F8 whole entry, looked up): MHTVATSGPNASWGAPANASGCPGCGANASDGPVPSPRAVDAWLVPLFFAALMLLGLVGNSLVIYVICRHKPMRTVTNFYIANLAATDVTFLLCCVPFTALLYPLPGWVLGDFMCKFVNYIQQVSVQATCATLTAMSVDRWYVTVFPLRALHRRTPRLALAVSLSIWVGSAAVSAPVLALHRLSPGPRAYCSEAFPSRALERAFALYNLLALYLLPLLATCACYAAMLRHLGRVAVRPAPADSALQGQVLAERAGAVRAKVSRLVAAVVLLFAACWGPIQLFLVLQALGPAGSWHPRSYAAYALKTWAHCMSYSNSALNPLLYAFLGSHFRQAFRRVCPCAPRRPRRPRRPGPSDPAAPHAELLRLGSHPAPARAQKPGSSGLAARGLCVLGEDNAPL

The nature of experiment [5]: G protein-coupled receptor (GPCR) small molecule agonists, calcium flux assay: HEK293 wild type cell line counter screen (AID 1920065). In a few lines: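 Calcium-sensitive dye, loaded 1 h at 37 C into cells cultured 18 h, reports compound-evoked calcium release as fluorescence (Ex/Em 480/540), measured over 3 min. Agonist mode; 15-point titrations, triplicate.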
A short description of experiment [6]: p53 small molecule agonists, cell-based qHTS assay with human liver microsomes (AID 1963577).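 Note: p53 response element beta-lactamase reporter cells with liver microsomes plus NADPH.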 In a few lines:
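HLM-supplemented p53RE-bla reporter assay: 16 h compound exposure at 37 C, microsomes and NADPH each 0.5 mg/mL final, read by fluorescence intensity.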

Experiment [7] in a line: p53 small molecule agonists, cell-based qHTS assay with rat liver microsomes (AID 1963578). In a few lines:
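Quantitative HTS of the Tox21 10K library: p53RE-bla cells, rat liver microsomes plus NADPH at 0.5 mg/mL final each, 16 h at 37 C, beta-lactamase fluorescence detection.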

A short description of experiment [8]: p53 small molecule agonists, cell-based qHTS assay with human liver microsomes: qHTS cell viability counter screen (AID 1963579). Note: nearly all actives have a fitted effect of over 45% in size. An outline of the steps: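 Viability of p53RE-bla cells is measured as CellTiter-Glo luminescence following a 16 h, 37 C incubation with compound, liver microsomes from human donors and NADPH.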
The nature of experiment [9]: p53 small molecule agonists, cell-based qHTS assay with rat liver microsomes: qHTS cell viability counter screen (AID 1963580). Note: nearly all actives have a fitted effect of over 45% in size. An outline of the steps:
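HCT-116 p53RE-bla, 4,000 cells/well, 5 h pre-incubation; cpd + rat liver microsomes 0.5 mg/mL + NADPH 0.5 mg/mL (final); 16 h, 37 C; CellTiter-Glo, 30 min RT; luminescence.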

Experiment [10] in a line: p53 small molecule agonists, cell-based qHTS assay: qHTS cell viability counter screen (AID 1963581). Note: nearly all actives have a fitted effect of over 45% in size. In a few lines: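 Following 5 h attachment, HCT-116 p53RE-bla cells took up compound for 16 h at 37 C; the reporter was read with B/G FRET substrate (2 h RT), and viability then via CellTiter-Glo ATP luminescence.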
Experiment [11] in a line: p53 small molecule agonists, cell-based qHTS assay (AID 1963582; active = well fitted activation curve with a large enough effect in the signal ratio in the repeat runs, not every such curve was filed as active; the % refers to the signal ratio). An outline of the steps: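 In this cell-based concentration-response screen, a p53 response element drives beta-lactamase; cells received DMSO-borne compounds after 5 h culture and were incubated a further 16 h before FRET substrate development.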
The target in experiment [12] is 5-hydroxytryptamine receptor 2A (Homo sapiens) (UniProt P28223). The experiment is described as follows: 5-hydroxytryptamine receptor 2A (HTR2A) small molecule antagonists, cell-based qHTS assay (AID 1963586). Note: nearly all actives have a fitted effect of over 45% in size. An outline of the steps:
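Antagonist-mode intracellular calcium assay: DOI (4 nM) added after 5 min compound pre-incubation at room temperature to dye-loaded HTR2A-CHO cells. Fluorescence followed for 3 min, sampled every second.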

Experiment [13] shares this target. The experiment is described as follows: 5-hydroxytryptamine receptor 2A (HTR2A) small molecule agonists, cell-based qHTS assay (AID 1963587). Note: nearly all actives have a fitted effect of over 30% in size. An outline of the steps: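 Kinetic calcium-flux fluorescence (2 min, 1 sec intervals) after compound addition in agonist mode. HTR2A-CHO cells were cultured 18 h, then dye-loaded 1 h at 37 C.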
Experiment [14] concerns the target Muscarinic acetylcholine receptor M1 (Homo sapiens) (UniProt P11229). Kind of experiment: Cholinergic receptor muscarinic 1 (CHRM1) small molecule antagonists, cell-based qHTS assay (AID 1963588). Note: nearly all actives have a fitted effect of over 40% in size. Note: potency is the fitted concentration of half-maximal effect. In a few lines:
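CHRM1-CHO calcium-flux assay, antagonist mode. Cells were seeded 18 h, dye-loaded 1 h at 37 C and given compound for 5 min at RT, then acetylcholine was added at 50nM. FDSS fluorescence was read 3 min; 15 concentrations, three runs.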

Experiment [15] in a line: cAMP Responsive Elements (CRE) small molecule agonists, cell-based qHTS assay (AID 1963590). In a few lines:
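A CRE-responsive beta-lactamase reporter in HEK 293T cells was used. Treatment ran 3 h at 37 C; detection used LiveBLAzer B/G FRET substrate for 2 h at room temperature.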

A short description of experiment [16]: cAMP Responsive Elements (CRE) small molecule antagonists, cell-based qHTS assay (AID 1963591; active = well fitted inhibition curve with a large enough effect in the signal ratio in the repeat runs, not every such curve was filed as active; the % refers to the signal ratio). In a few lines: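 HEK293T cells carrying a CRE-driven beta-lactamase reporter receive compound and NKH477 (0.25 uM final) for 3 h. Fluorescence from LiveBLAzer B/G FRET substrate is read after 2 h at room temperature.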
The target of experiment [17] is Beta-2 adrenergic receptor (Homo sapiens) (UniProt P07550). The experiment is described as follows: Adrenergic beta2 receptor (ADRB2) small molecule antagonists, cell-based qHTS assay (AID 1963592). Note: series mostly up to about 92 µM; nearly all actives have a fitted effect of over 50% in size. In a few lines:
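Cells (CHO, stable ADRB2 overexpression) incubated 18-20hr at 37C; compounds added from DMSO; agonist mix (1nM isoproterenol, 100uM IBMX, 25uM Ro-20-1724) added; 0.5hr RT; d2-cAMP and anti-cAMP-cryptate added; 1hr RT; 665/615 nm read.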

The target of experiment [18] is D(2) dopamine receptor (Homo sapiens) (UniProt P14416). Kind of experiment: Dopamine D2 receptor (DRD2) small molecule agonists, cell-based qHTS assay (AID 1963594). Note: nearly all actives have a fitted effect of over 35% in size. In a few lines:
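cAMP accumulation in DRD2-HEK293 cells measured by HTRF after 1 h detection; compounds added 10 min before NKH477 (200nM […]) forskolin-analogue stimulation, 30 min at room temperature, with Ro20-1724 present at 0.1 mM final.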

Experiment [19] shares this target. Kind of experiment: Dopamine D2 receptor (DRD2) small molecule antagonists, cell-based qHTS assay (AID 1963595; active = well fitted inhibition curve with a large enough effect in the signal ratio in the repeat runs, with a control signal flat; the % refers to the signal ratio). In a few lines:
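Stable D2 receptor HEK293 line, 24 h after seeding. Compound preincubated 10 min, then quinpirole (12 nM) with forskolin analogue NKH477 (200 nM), 30 min, room temperature. Detection by time-resolved FRET of cAMP.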

In experiment [20] the target is Muscarinic acetylcholine receptor M1 (Homo sapiens) (UniProt P11229). The experiment is described as follows: Cholinergic receptor muscarinic 1 (CHRM1) small molecule agonists, cell-based qHTS assay (AID 1963589). Note: nearly all actives have a fitted effect of over 35% in size. In a few lines:
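Measures agonist-induced intracellular calcium rise. Stable human CHRM1 CHO line, 1 h dye load at 37 C, compounds from DMSO, kinetic fluorescence read.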

Sequence of Muscarinic acetylcholine receptor M1 (Homo sapiens) (P11229 whole entry, looked up): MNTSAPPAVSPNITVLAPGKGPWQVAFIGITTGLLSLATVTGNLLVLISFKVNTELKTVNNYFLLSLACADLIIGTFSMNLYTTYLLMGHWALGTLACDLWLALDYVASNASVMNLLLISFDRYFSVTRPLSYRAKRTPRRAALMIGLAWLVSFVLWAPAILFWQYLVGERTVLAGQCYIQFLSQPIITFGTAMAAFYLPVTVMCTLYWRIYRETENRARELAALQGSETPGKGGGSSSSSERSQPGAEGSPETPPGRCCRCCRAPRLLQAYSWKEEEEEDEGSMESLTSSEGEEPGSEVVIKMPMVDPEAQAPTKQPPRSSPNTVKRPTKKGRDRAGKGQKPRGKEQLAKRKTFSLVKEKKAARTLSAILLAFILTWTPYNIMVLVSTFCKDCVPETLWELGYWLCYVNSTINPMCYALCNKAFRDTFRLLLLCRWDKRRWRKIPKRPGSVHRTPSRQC
Sequence of 5-hydroxytryptamine receptor 2A (Homo sapiens) (P28223 whole entry, looked up): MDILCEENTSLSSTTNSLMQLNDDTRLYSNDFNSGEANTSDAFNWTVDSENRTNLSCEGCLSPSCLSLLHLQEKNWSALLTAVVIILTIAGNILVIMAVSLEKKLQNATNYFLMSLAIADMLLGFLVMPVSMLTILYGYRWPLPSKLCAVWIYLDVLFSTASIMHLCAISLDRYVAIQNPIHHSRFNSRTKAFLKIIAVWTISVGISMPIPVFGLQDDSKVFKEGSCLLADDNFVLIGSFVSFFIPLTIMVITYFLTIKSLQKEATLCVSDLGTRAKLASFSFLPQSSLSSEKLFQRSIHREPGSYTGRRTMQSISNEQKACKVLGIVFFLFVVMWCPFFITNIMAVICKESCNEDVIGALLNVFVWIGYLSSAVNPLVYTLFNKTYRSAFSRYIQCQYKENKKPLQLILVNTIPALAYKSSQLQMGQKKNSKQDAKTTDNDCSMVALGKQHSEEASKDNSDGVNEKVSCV
Sequence of D(2) dopamine receptor (Homo sapiens) (P14416 whole entry, looked up): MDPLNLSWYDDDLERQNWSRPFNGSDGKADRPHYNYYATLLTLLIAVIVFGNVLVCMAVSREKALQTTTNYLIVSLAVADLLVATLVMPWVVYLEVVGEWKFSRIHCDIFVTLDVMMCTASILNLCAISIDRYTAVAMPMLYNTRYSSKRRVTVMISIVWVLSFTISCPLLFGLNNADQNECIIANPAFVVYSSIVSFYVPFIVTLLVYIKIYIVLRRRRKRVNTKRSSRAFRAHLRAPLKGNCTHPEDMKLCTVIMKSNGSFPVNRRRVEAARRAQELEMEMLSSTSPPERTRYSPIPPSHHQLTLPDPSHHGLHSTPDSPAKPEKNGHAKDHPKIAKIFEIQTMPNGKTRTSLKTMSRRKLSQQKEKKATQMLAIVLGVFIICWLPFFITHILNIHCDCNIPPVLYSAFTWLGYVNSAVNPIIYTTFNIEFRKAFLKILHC
Sequence of Beta-2 adrenergic receptor (Homo sapiens) (P07550 whole entry, looked up): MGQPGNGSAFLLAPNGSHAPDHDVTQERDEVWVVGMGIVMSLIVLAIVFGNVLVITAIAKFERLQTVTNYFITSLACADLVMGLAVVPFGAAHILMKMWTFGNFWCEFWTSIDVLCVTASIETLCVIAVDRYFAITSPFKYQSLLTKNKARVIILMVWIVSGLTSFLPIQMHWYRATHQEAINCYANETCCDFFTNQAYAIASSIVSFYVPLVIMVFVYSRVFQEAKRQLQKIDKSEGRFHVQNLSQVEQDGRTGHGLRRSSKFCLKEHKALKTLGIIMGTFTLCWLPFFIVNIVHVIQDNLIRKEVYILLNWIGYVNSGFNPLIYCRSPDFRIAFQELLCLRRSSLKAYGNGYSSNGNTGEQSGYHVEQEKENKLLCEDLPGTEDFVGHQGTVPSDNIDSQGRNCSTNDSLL

With `O=C(/N=N/C(=O)OCc1ccccc1)OCc1ccccc1`, the Potency entry in experiment [1], in experiment [2], in [3], in [4], in experiment [5] and in [6] was “inactive” each time. Also, the Potency entry in experiment [7], in experiment [8], in experiment [9], in experiment [10], in experiment [11] and in experiment [12] was “inactive” in each case. The Potency result in experiment [13], in experiment [14], in [15], in [16], in [17] and in experiment [18] was “inactive” throughout. Besides, in experiment [19], the Potency entry is “inactive”.

Regarding `NCC1CCCC(CN)C1` (configuration not stated), the Potency entry in experiment [1], in experiment [2], in [3], in experiment [4], in experiment [5] and in experiment [6] was “inactive” in each case. Besides, the Potency result in experiment [7], in experiment [8], in experiment [9], in [10], in experiment [11] and in experiment [12] was “inactive” throughout. For the same compound, the Potency entry in experiment [13], in [15], in experiment [16] and in experiment [17] was “inactive” each time. Also, the Potency in experiment [14] was 18.8 µM (active).

Consider `O=S(=O)(O)CC(O)CCl` (configuration not stated), for which the Potency result in [1], in [2], in experiment [3], in experiment [4], in [5] and in experiment [6] was “inactive” in each case. Further, the Potency result in experiment [7], in [8], in experiment [9], in experiment [10], in experiment [11] and in experiment [12] was “inactive” each time. The Potency entry in experiment [13], in experiment [14], in [15], in [16], in [17] and in experiment [19] was “inactive” throughout.

Regarding `C[Si]1(C)O[Si](C)(C)O[Si](C)(C)O[Si](C)(C)O[Si](C)(C)O1`, the Potency result in [1], in [2], in experiment [3], in [4], in [5] and in experiment [6] was “inactive” throughout. For the same compound, the Potency result in experiment [7], in experiment [8], in [9], in [10], in experiment [11] and in experiment [12] was “inactive” each time. Also, the Potency result in experiment [13], in experiment [14], in experiment [15], in experiment [16], in experiment [17] and in [18] was “inactive” each time. The Potency result in experiment [19] is “inactive”.

On to `CCn1cc(C(=O)O)c(=O)c2cnc(N3CCNCC3)nc21`, for which the Potency result in [1], in experiment [2], in experiment [3], in experiment [4], in experiment [5] and in experiment [6] was “inactive” throughout. Besides, the Potency entry in [7], in experiment [8], in experiment [9], in [10], in experiment [11] and in [12] was “inactive” in each case. Further, the Potency result in experiment [14], in experiment [20], in experiment [15], in experiment [16], in experiment [17] and in [18] was “inactive” throughout. Besides, the Potency entry in experiment [19] was “inactive”.

On to `Cc1cc(C)c(N)c(Cl)c1`, for which the Potency entry in experiment [1], in experiment [2], in experiment [3], in [4], in [5] and in [6] was “inactive” each time. The Potency result in experiment [7], in experiment [8], in [9], in experiment [10], in experiment [11] and in experiment [12] was “inactive” each time. In addition, the Potency entry in experiment [13], in experiment [20], in experiment [15], in experiment [16], in [17] and in experiment [18] was “inactive” in each case. For the same compound, the Potency result in experiment [19] was “inactive”.

As to `O=C(O)CNc1ccccc1`, the Potency result in experiment [1], in experiment [2], in [3], in experiment [4], in experiment [5] and in experiment [6] was “inactive” throughout. The Potency result in experiment [7], in experiment [8], in experiment [9], in experiment [10], in experiment [11] and in [12] was “inactive” in each case. Besides, the Potency result in experiment [13], in [20], in [15], in [17] and in experiment [19] was “inactive” throughout.

For `COC(=O)Cc1cccc2ccccc12`, the Potency result in experiment [1], in [2], in [3], in experiment [4], in experiment [5] and in [6] was “inactive” throughout. Moreover, the Potency entry in experiment [7], in [8], in experiment [9], in [10], in experiment [11] and in experiment [12] was “inactive” in each case. Also, the Potency result in experiment [14], in experiment [20], in [15], in experiment [16], in experiment [17] and in experiment [18] was “inactive” in each case. Moreover, the Potency entry in experiment [19] was “inactive”.
